Assay results: PubChem BioAssay (NCI)
The panel holds about 79,000 compounds, 15% with a hit somewhere; the sample as a whole holds those more often. A number with no mark means an inactive call. Active and inactive are the calls of the source. Cut-off read from the data, not from the text of the source: active = growth inhibition above about 70%; inactive = the rest. Where a SMILES comes first, the peptide text is derived from it. The star is where a group is joined. Boc = CC(C)(C)OC(=O)*; OBn = c1ccc(CO*)cc1

Key:
[1] = NCI Yeast Anticancer Drug Screen. Data for the rad50 strain (AID 155);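 note: 0% = growth of vehicle-only cultures of the same strain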; conditions: S. cerevisiae rad50 strain growth inhibition, active compounds read high; at 50.0 µM unless noted
How it was run: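 Inhibition values express reduced yeast growth in compound-treated cultures relative to vehicle-treated controls.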

[2] = NCI Yeast Anticancer Drug Screen. Data for the mec2-1 strain (AID 157); conditions: S. cerevisiae mec2-1 strain, active compounds read high; at 50.0 µM unless noted
How it was run: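 Vehicle-treated cultures served as reference for growth inhibition of compound-exposed mec2-1 yeast.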

[3] = NCI Yeast Anticancer Drug Screen. Data for the sgs1 mgt1 strain (AID 161);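 note: 0% = growth of cultures given vehicle only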; conditions: S. cerevisiae sgs1 mgt1 strain, active compounds read high; at 50.0 µM unless noted
How it was run: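 Test agents were incubated with a DNA-repair-mutant yeast strain. Growth was then read and compared against vehicle-treated controls.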

[4] = NCI Yeast Anticancer Drug Screen. Data for the cln2 rad14 strain (AID 165);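 note: 0% = growth equal to vehicle treated cultures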; conditions: S. cerevisiae cln2 rad14 strain, active compounds read high; at 50.0 µM unless noted
How it was run: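 Each compound was tested on cln2 rad14 yeast. Inhibition of growth was calculated against vehicle-exposed controls.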

[5] = NCI Yeast Anticancer Drug Screen. Data for the bub3 strain (AID 167); conditions: S. cerevisiae bub3 mutant strain, active compounds read high; at 50.0 µM unless noted
How it was run: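 Steps: expose the mutant yeast strain to compound; grow alongside vehicle-treated cultures; measure growth; express inhibition against the vehicle cultures.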

[6] = NCI Yeast Anticancer Drug Screen. Data for the mlh1 rad18 strain (AID 175); conditions: S. cerevisiae mlh1 rad18 strain growth inhibition, active compounds read high; at 50.0 µM unless noted
How it was run: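 Vehicle-treated cultures served as the reference for growth inhibition in a yeast strain carrying DNA damage repair alterations exposed to each compound.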

SMILES	growth inhibition [1]	growth inhibition [2]	growth inhibition [3]	growth inhibition [4]	growth inhibition [5]	growth inhibition [6]
CCC[CH2][Sn]1([CH2]CCC)[O]C2C(CO)OC(n3c(Br)c(C#N)c4c(N)ncnc43)C2[O]1 (stereo not given)	98.4% (active)	98.5% (active)	98.7% (active)	98.7% (active)	97.7% (active)	98% (active)
CCCCCCCCCCC1CC(=O)OC1=O (stereo not given)	17.2%	14.7%	29.6%	9.45%	9.25%	8.3%
Cc1ccc(OC/C=C/CSc2ccc(Br)cc2)cc1	4.95%	4.75%	2.4%	-2.4%	-19.9%	-24.9%
O=c1[nH]c(-c2ccccc2)nc2nc3ccc([N+](=O)[O-])cc3[n+]([O-])c12	19.9%	-2%	-1.75%	-7.55%	-1%	7%
S=C(NCc1cccc(Cl)c1)Nc1ccccc1	-4.65%	27.9%	14.2%	-24.9%	29.6%	24.4%
O=NN(CCCl)C(=O)Oc1ccccc1	-1.95%	-10.6%	-0.05%	0.15%	-1.9%	-11.3%
O=C(CC(CC(=O)C(c1ccccc1)c1ccccc1)c1ccccc1)C(c1ccccc1)c1ccccc1	45.9%	18%	61.9%	-0.6%	-8.3%	29.6%
COc1ccc2[nH]c3ccccc3c(=O)c2c1	12.6%	-3.2%	8.8%	-66.4%	3%	-6.65%
CC1=C(C)CC2(CCCCC2=O)S(=O)C1 (stereo not given)	-34.8%	-28.8%	-9.85%	11.1%	15.8%	2.55%
COC(=O)/C=C/c1cccnc1	-16.4%	-28.6%	-36.1%	-22.7%	-10.3%	-12.3%
CCC12CCCNC1c1c(n(C)c3ccccc13)C(C(=O)OC)C2 (stereo not given)	36.9%	-2.9%	25%	25.6%	-9.05%	-20.7%
CN1c2ccccc2C(=O)N2C(=O)CCC21C (stereo not given)	-38.9%	-15.4%	-20.7%	-14.2%	-13.4%	-11.1%
COc1cc2cnc3c4cc(OCc5ccccc5)ccc4ccc3c2cc1OC	-10.1%	3.2%	-1%	25.3%	14.2%	-0.25%
c1ccc(N=C(Nc2ccccn2)Nc2ccccn2)nc1	5.15%	-7.2%	1.1%	-34%	-14.7%	-25.1%
CCOC(=O)c1ccc(NC(=S)Nc2ncccc2C)cc1	15.8%	11.4%	42.5%	-3.3%	34.3%	21.2%
Cc1ccc2cc(-c3ccccc3)[nH]c2c1	-15.3%	-11.2%	-13.6%	-13.4%	-33.6%	-55%
Clc1ccc2c(c1)C(=P(c1ccccc1)(c1ccccc1)c1ccccc1)c1cc(Cl)cc(Cl)c1-2	83.7% (active)	52.6%	66.8%	50.6%	39.3%	64.6%
CC(C)N(C(=S)S)C(C)C	9.5%	4.95%	16.6%	-0.65%	-26.4%	-19.2%
COC(=O)C(=O)c1c(C(=O)OC)nc2nnc(N)n2c1-c1cccc([N+](=O)[O-])c1	23.6%	-4.35%	3.1%	17.3%	12.4%	18%
C/C=C1\CC2C=CC1C2 (stereo not given) (tested in a mixture with another compound)	5.35%	-15.4%	3.25%	0.5%	11.6%	8.15%

SMILES	growth inhibition [1]	growth inhibition [2]	growth inhibition [3]	growth inhibition [4]	growth inhibition [5]	growth inhibition [6]
CCOC(=O)C(CC(C)C)NC(=O)c1c2nc3c(C(=O)NC(CC(C)C)C(=O)OCC)cc(NC(C)=O)c(C)c3oc-2c(C)c(=O)c1N (stereo not given)	8.4%	34.5%	34.6%	-4.95%	-6.5%	48.8%
O=C(NCCCN1CCN(CCCNC(=O)Nc2ccc(N=Nc3ccccc3)cc2)CC1)Nc1ccc(N=Nc2ccccc2)cc1	-0.95%	16.3%	0.65%	-3.3%	-1.8%	14.6%
Nc1ccccc1C1CCCCC1	32.1%	-13.6%	52%	-19.4%	3.95%	26.6%
O=C1/C(=C/c2cccc(Cl)c2)CCCc2ccccc21	21.9%	13.8%	33.2%	11.3%	62.5%	44.4%
O=C1OC2C(O)C(CO)OC2n2c1cc(=O)[nH]c2=O (stereo not given)	2.55%	13.9%	9.4%	-4.15%	3.5%	-5.35%
Cc1c2cc[n+](C)c(C)c2cc2c1[nH]c1ccccc12	64.8%	19.8%	34.1%	12.8%	22.4%	37.8%
Oc1cc2c(cc1-c1cc3c(cc1O)OCO3)OCO2	-21.1%	-15.3%	-5.15%	-41%	-3.2%	0.55%
CC1(C)COC(c2ccc3c(c2)OCO3)N1 (stereo not given)	0.5%	-8.45%	-5.7%	-19.6%	-9.75%	0.6%
CCOC(=O)c1ccc(N(CCO)CCO)cc1	3.45%	12.4%	5.45%	-94.2%	32.5%	13.7%
COc1ccc(/C=N/NC(=S)NN)cc1	-6.6%	9.1%	13%	-18.9%	33.6%	13.2%
Cc1cc2ccccc2n1/C=C/C1=[N+](C)c2ccccc2C1(C)C	10.3%	6.25%	10.5%	-38.9%	8.1%	25.9%
CC(C)CCCC(C)[C@H]1CCC2C3CC=C4C[C@@H](OC(=O)CC(CC(=O)[O-])C(=O)[O-])CC[C@]4(C)C3CC[C@@]21C.N.N.[Pt+4] (stereo not given in full)	26.2%	13.1%	11.7%	4.2%	12.6%	0.35%
CCC(C)(O)c1cn(-c2ccc(Cl)cc2)nn1 (stereo not given)	-31.4%	-32.9%	-4.4%	16.4%	-6.55%	0.25%
NC(N)=NC(N)=Nc1ccc(S(=O)(=O)O)cc1	-4.7%	-26.9%	-47%	-22.7%	-29.6%	-11.8%
CCCCCCN1COCC(COc2ccc(Cl)cc2)OC1 (stereo not given)	23.8%	18.8%	36.9%	22.1%	10.7%	50.1%
CN(C)c1ccc(/C=C(\NC(=O)c2ccccc2)c2nc3ccccc3c(=O)o2)cc1	8.45%	10.3%	3.95%	11.5%	-15.8%	-9.3%
Cc1ccc2nc(C=Nc3ccccc3Cl)cc(C)c2c1	-7.4%	-5.85%	-9.3%	17.8%	-4.45%	3.2%
CC(C)CC(NC(=O)C(Cc1ccccc1)NC(=O)C(Cc1ccccc1)NC(=O)OC(C)(C)C)C(=O)OCc1ccccc1 (stereo not drawn) (Boc-Phe-Phe-Leu-OBn; configuration not given here)	-3.15%	-10.3%	-5.95%	-7.2%	0.95%	5.95%
CCN(CC)CCN=c1nc(/C=C\C=C\NN(C)C(=S)SC)c(C)nn1C	-49.7%	-7.95%	-15%	-12.3%	-1.05%	-12.8%
CCCCCCCCCC(=O)Oc1cccc2c1CC(C[Se]c1ccccc1)C(=O)O2 (stereo not given)	2.1%	-0.3%	-0.85%	-3.05%	-2.05%	5.7%
